The full ranking holds about 33,000 sequences; the median of “normalized occupancy” is about 0.075, and the highest 2% start at about 0.095. This excerpt belongs to a sample that is enriched for the highest values.

Sequence of MaxL homodimer (P61244 whole entry): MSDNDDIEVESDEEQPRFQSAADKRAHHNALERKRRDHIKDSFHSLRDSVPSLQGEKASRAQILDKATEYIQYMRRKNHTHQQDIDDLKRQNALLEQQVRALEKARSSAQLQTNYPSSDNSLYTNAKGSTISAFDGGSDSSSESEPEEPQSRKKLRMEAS

The test concerns the target MaxL homodimer (Homo sapiens, UniProt P61244 1-160). The experiment in a line: universal protein-binding microarray (PBM); PBS-based mixture, 10 nM His-tagged protein dimer, 2% milk, 200 ng/uL BSA, 50 ng/uL salmon testes DNA, 0.02% TX-100; detection with Alexa 488 anti-His antibody;; high values mean tight binding. Particulars: protein: recombinant; tags: C-terminal His-tag (pET21a); chain copies: 2; dsDNA, one strand shown. The method, boiled down:
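His-tagged protein dimer at 10 nM was incubated on Agilent 4 x 44 K arrays with the 'all 10-mer' universal design. Bound protein was tagged with 10 ng/μL fluorophore-conjugated anti-His antibody, and arrays were scanned on a GenePix 4400A. Binding occupancy for each 8-mer is its fluorescence intensity normalised to the highest-ranked 8-mer's intensity.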
As for CCTTAGCC, the binding signal was 0.0725 normalized occupancy. The result for ATAACATC reads 0.0807 normalized occupancy; that for GTGTGTTA, 0.0835 normalized occupancy. As for CCATGCTC, the binding signal is 0.0989 normalized occupancy.

As for AATGGCAA, the binding signal came out at 0.0742 normalized occupancy. The value for ATGCCACA was 0.0905 normalized occupancy; that for CACGCTCG was 0.0939 normalized occupancy; that for ACCCACGC was 0.105 normalized occupancy. The result for ACAGGTGG reads 0.0985 normalized occupancy. The result for AACGAGTA reads 0.077 normalized occupancy; that for CAAGTGTC, 0.0772 normalized occupancy.

ACACATAA: the binding signal was found to be 0.082 normalized occupancy. For CCCCACGG, the binding signal stood at 0.0843 normalized occupancy. Turning to CCACATGC, the binding signal came out at 0.163 normalized occupancy.

For the sequence AATGCACG, the binding signal was 0.0974 normalized occupancy. In the case of GCAACAGA, the binding signal stood at 0.0747 normalized occupancy. The value for CCCAGTTA was 0.0735 normalized occupancy.

With ACATGTCA, the binding signal is 0.0911 normalized occupancy. CGCTCTAA: the binding signal came to 0.0739 normalized occupancy. Consider AGGTGTGG, for which the binding signal stood at 0.0847 normalized occupancy.

Regarding CGATGCCC, the binding signal was 0.0786 normalized occupancy. As to ACATGGTC, the binding signal turned out to be 0.104 normalized occupancy.

Regarding CACGTCGC, the binding signal amounted to 0.0825 normalized occupancy. The result for AGAGGCAC reads 0.0762 normalized occupancy; that for CTCGATAC, 0.0749 normalized occupancy. The value for CACACCCA was 0.0877 normalized occupancy; that for CAGGTGTC was 0.0839 normalized occupancy; that for ACGTGTAT was 0.117 normalized occupancy. With ATTATTTG, the binding signal was 0.0793 normalized occupancy. The result for ATACGTTC reads 0.0794 normalized occupancy; that for CGCACGCC, 0.0878 normalized occupancy. In the case of CTCCCTCC, the binding signal stood at 0.0789 normalized occupancy. The result for GCCACGCC reads 0.0925 normalized occupancy; that for AGATGTGA, 0.085 normalized occupancy; that for CCGTGCTC, 0.0737 normalized occupancy. For CGTGCGTA, the binding signal stood at 0.0916 normalized occupancy. Regarding CCAACCCA, the binding signal was 0.0759 normalized occupancy.

On to CTTTTGGA, for which the binding signal amounted to 0.0744 normalized occupancy. Regarding GTTGAAGA, the binding signal is 0.082 normalized occupancy.

For GAGATCCC, the binding signal was 0.0743 normalized occupancy. The result for ACATCCGC reads 0.0795 normalized occupancy; that for ACACGCGA, 0.116 normalized occupancy. The result for ATGACTAC reads 0.0811 normalized occupancy; that for GCAGAATA, 0.0753 normalized occupancy; that for CGGTGTAC, 0.0764 normalized occupancy. In the case of GGACCGAC, the binding signal was 0.0727 normalized occupancy.

Regarding GATTGGGA, the binding signal turned out to be 0.076 normalized occupancy.

For the sequence GCATGCCA, the binding signal worked out at 0.108 normalized occupancy. The result for GACCATGC reads 0.109 normalized occupancy; that for AAGGTGGC, 0.0758 normalized occupancy. The value for GACAGTAA was 0.0794 normalized occupancy; that for AGCGCGTC was 0.0772 normalized occupancy. The value for TGCGTGAA was 0.0808 normalized occupancy; that for CAGCTGAA was 0.0749 normalized occupancy.

For CATCGTGG, the binding signal stood at 0.0917 normalized occupancy.

Turning to ACATGTCT, the binding signal is 0.0899 normalized occupancy. For the sequence CATGGTAG, the binding signal came to 0.0879 normalized occupancy. The value for ACGTGTCT was 0.0997 normalized occupancy; that for CGTGCACA was 0.0958 normalized occupancy. For AGCATCCC, the binding signal is 0.077 normalized occupancy. As for CTGGTCAC, the binding signal was found to be 0.0773 normalized occupancy. The value for AATGCGGC was 0.0814 normalized occupancy; that for CGTGGGAA was 0.089 normalized occupancy.

Take CGTGCTGA: the binding signal came to 0.095 normalized occupancy. The result for TAAGTACA reads 0.0831 normalized occupancy; that for CACACGCA, 0.0865 normalized occupancy; that for GCATGCAC, 0.11 normalized occupancy. Regarding GACACGCC, the binding signal was 0.0849 normalized occupancy. On to CACGCAGC, for which the binding signal turned out to be 0.085 normalized occupancy. The value for ATGCCCAG was 0.0765 normalized occupancy; that for AACGCATG was 0.121 normalized occupancy; that for CCATGAGG was 0.112 normalized occupancy. The result for TGGGTGAA reads 0.0791 normalized occupancy. The value for AAACGAAG was 0.0718 normalized occupancy; that for TACATCTA was 0.0787 normalized occupancy. Take CAGTAAAC: the binding signal was 0.0746 normalized occupancy. With CAGCATCC, the binding signal was 0.0746 normalized occupancy. The value for GACAAGAA was 0.0761 normalized occupancy; that for ACACGATC was 0.0822 normalized occupancy; that for ACCATCCT was 0.0757 normalized occupancy. The value for ACAGGTTG was 0.0821 normalized occupancy; that for CCTTCCCA was 0.0748 normalized occupancy; that for AGCTGCCA was 0.0736 normalized occupancy. The result for CATGCGTC reads 0.113 normalized occupancy; that for ATGACATG, 0.0993 normalized occupancy.

Take CATGGCAG: the binding signal turned out to be 0.0887 normalized occupancy. The value for CTTCCCCA was 0.0787 normalized occupancy; that for AGGATGTG was 0.0831 normalized occupancy. The value for CATGTGTC was 0.125 normalized occupancy.

Turning to CAGCACGC, the binding signal came to 0.0982 normalized occupancy. As to ATGCAATG, the binding signal came to 0.08 normalized occupancy.

Regarding CCTGGGAC, the binding signal was 0.0732 normalized occupancy.

With CAATGCAC, the binding signal is 0.0848 normalized occupancy.

Consider ATGACATA, for which the binding signal worked out at 0.0825 normalized occupancy. The result for AGTGTCAT reads 0.0822 normalized occupancy. The result for CCCCAAAA reads 0.0734 normalized occupancy; that for CAGTCAGG, 0.0732 normalized occupancy; that for ACCGCGCG, 0.0856 normalized occupancy. Take ACCATATC: the binding signal is 0.0845 normalized occupancy.

Regarding CATATGTA, the binding signal turned out to be 0.0972 normalized occupancy. With AAAACGTT, the binding signal came to 0.0743 normalized occupancy. With ACGCACGT, the binding signal was 0.0986 normalized occupancy. The result for CGAATGCG reads 0.0744 normalized occupancy; that for ATTGGCAG, 0.0726 normalized occupancy. Consider ACGCATAG, for which the binding signal came out at 0.0818 normalized occupancy. With GACGGTCA, the binding signal was found to be 0.0718 normalized occupancy.

Regarding GAACATAC, the binding signal was 0.0829 normalized occupancy. The result for AAGGTGCG reads 0.077 normalized occupancy. The value for CCGACTTA was 0.0735 normalized occupancy; that for AATCTTCA was 0.072 normalized occupancy; that for AATGTTAC was 0.0779 normalized occupancy. The result for AACACGCC reads 0.0909 normalized occupancy.

Regarding ATGATAAA, the binding signal came to 0.0793 normalized occupancy. Consider CCCGTGCC, for which the binding signal is 0.0787 normalized occupancy. The result for ACAATGCG reads 0.0867 normalized occupancy. The value for CAGCATAC was 0.0829 normalized occupancy; that for AGTGCGCA was 0.076 normalized occupancy. Turning to CGCCTCTC, the binding signal was 0.0756 normalized occupancy. The result for ACACGTAG reads 0.0822 normalized occupancy. As for AACAGCAT, the binding signal came out at 0.087 normalized occupancy. Regarding TACAGACA, the binding signal is 0.0803 normalized occupancy.

Consider ATAGCTTC, for which the binding signal is 0.074 normalized occupancy.

In the case of AGCACGAG, the binding signal stood at 0.0964 normalized occupancy. The result for ACCTCATA reads 0.0788 normalized occupancy.

For AACACGTT, the binding signal is 0.128 normalized occupancy. The result for ATACAACA reads 0.0788 normalized occupancy. For the sequence ATCGCATA, the binding signal was determined as 0.082 normalized occupancy.

As to CCGCTAAG, the binding signal was 0.0719 normalized occupancy. On to TAACTAGA, for which the binding signal came out at 0.0765 normalized occupancy. The value for GCACATGA was 0.12 normalized occupancy; that for CATGTGCC was 0.149 normalized occupancy. The value for CTGTTGTA was 0.0736 normalized occupancy. The value for CTACCCCA was 0.0788 normalized occupancy; that for AGATGGAA was 0.0827 normalized occupancy; that for CGATGCTC was 0.0773 normalized occupancy.

Consider GCACCTTA, for which the binding signal is 0.0768 normalized occupancy. As to AGTGCTAG, the binding signal was 0.0731 normalized occupancy.

CCGCATCC: the binding signal was determined as 0.0787 normalized occupancy. As for CGCGCACG, the binding signal was 0.0959 normalized occupancy. The result for CAAGCTGG reads 0.0721 normalized occupancy; that for TATGCCGA, 0.0757 normalized occupancy; that for ACGTGACT, 0.0933 normalized occupancy. The result for AATGCTCA reads 0.0829 normalized occupancy; that for CGGATGCC, 0.0725 normalized occupancy; that for ACGACGTG, 0.0963 normalized occupancy. As for ACGTTCGA, the binding signal came to 0.0752 normalized occupancy. For CGAGCAGA, the binding signal came to 0.0731 normalized occupancy. The value for AAAATTAG was 0.0735 normalized occupancy; that for AATGCGGA was 0.0802 normalized occupancy; that for AGACATTG was 0.0768 normalized occupancy. The result for GAAGGTGC reads 0.0733 normalized occupancy. Regarding CCCATGTC, the binding signal came to 0.0854 normalized occupancy. AAGTGATC: the binding signal is 0.0794 normalized occupancy. The value for CAATGTGC was 0.0924 normalized occupancy. As to TCTTTCAA, the binding signal is 0.0757 normalized occupancy. The value for ATGGGTAG was 0.0856 normalized occupancy. As for CATCATGA, the binding signal came out at 0.0846 normalized occupancy. As to ACTGCTTC, the binding signal amounted to 0.0747 normalized occupancy. For the sequence CATGAGGG, the binding signal amounted to 0.109 normalized occupancy. The result for TATGCGCA reads 0.0804 normalized occupancy; that for GCATCACA, 0.0871 normalized occupancy.

Take AGATTGGA: the binding signal worked out at 0.0757 normalized occupancy. The value for AGCATGTA was 0.106 normalized occupancy; that for ACAAATTG was 0.0753 normalized occupancy. The result for GAGCACAA reads 0.0775 normalized occupancy.

Turning to CATTGACG, the binding signal stood at 0.0792 normalized occupancy. On to CATGAGGA, for which the binding signal was found to be 0.106 normalized occupancy. In the case of ACGTGGAA, the binding signal is 0.108 normalized occupancy. The result for GAACATGA reads 0.0904 normalized occupancy; that for ACGCATGA, 0.102 normalized occupancy. Regarding ATGATAAG, the binding signal was determined as 0.0844 normalized occupancy. With AACATATG, the binding signal came to 0.1 normalized occupancy.
